Experimental data taken from PubChem BioAssay.
Calls of active or inactive are those of the source.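 The calls were made as follows, unless noted: active = inhibition of the reporter signal at or above 50%; inactive = inhibition below 50%.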

Columns and labels:
[1] = inhibitors of TNFa-induced NFkB p65 translocation, primary screen, imaging, HUVEC, MLSMR starter and 10KST1 sets (AID 438;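 active = inhibition above 20% together with a positive visual image hit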;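 also: compound added about 3h40 before a 20 min TNFalpha stimulation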;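 as to inhibition: signal is the nuclear over cytoplasmic p65 intensity ratio per well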); details: HUVEC TNFa-induced p65 nuclear translocation; cell count: measured here: nuclei count (cytotoxicity indicator), at 2.08 µM; inhibition: at 2 µM, stronger effect = higher value, 0% TNFa-plus-vehicle, 100% no-TNFa wells
[2] = reduction of polyQ htt aggregates in cells – imaging, exon1htt(103Q)mCFP cells, high-content imaging, primary screen (AID 483;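 active = visual image review flags a hit and inhibition of aggregation exceeds 20%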;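 also: compound exposure lasted 3 days before fixation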;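 as to nuclei count: percent of the per-plate median nuclei count of sample wells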); details: exon1htt(103Q)mCFP cell line, aggregate imaging, at 2 µM; inhibition of aggregation: stronger effect = higher value; nuclei count: measured here: cell count, toxicity
[3] = endothelial E-selectin expression blockers – imaging, HUVEC, immunofluorescence, MLSMR starter and 10KST1 sets, primary screen (AID 487;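 active = visually confirmed hit in the image check and inhibition above 20%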;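 as to inhibition: signal is fraction of cell area covered by stained E-selectin grains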;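 as to nuclei count: 100% = median nuclei count of all wells on the same plate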); details: HUVEC TNFalpha-induced E-selectin immunofluorescence imaging, at 2 µM; inhibition: stronger effect = higher value; nuclei count: measured here: cell number, toxicity
[4] = target: Voltage-gated potassium channel subunit beta-2 (Rattus norvegicus) (UniProt P62483); assay: inhibitors of rat Kvbeta2 reductase activity – biochemical, NADPH fluorescence, primary screen (AID 622;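 active = fluorescence slope higher than the sample average by over 3 SD, cut at about -0.22 in these data, passing the limit was not always enough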;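 also: slope of raw intensity against log time taken from 70 to 1610 s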); details: recombinant KvBeta, 4-cyanobenzaldehyde reduction, at 10 µM, stronger effect = higher value
[5] = target: Voltage-gated potassium channel subunit beta-2 (Rattus norvegicus) (UniProt P62483); assay: enhancers of rat Kvbeta2 NADPH turnover – biochemical, NADPH fluorescence, primary screen (AID 623;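 active = NADPH fluorescence slope more negative than the mean of all samples by about 3 SD, 99.7% confidence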;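 also: fluorescence intensity change per second fitted from 20 to 320 s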); details: Recombinant KvBeta, NADPH fluorescence decrease slope, 10 min; at 10 µM; stronger effect = lower value
[6] = target: Alpha-2C adrenergic receptor (Homo sapiens) (UniProt P18825); assay: compounds altering alpha2C-coupled GIRK flux – cell-based, HEK293 alpha2C/GIRK1/2, thallium flux, primary screen (AID 624;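 active = fluorescence slope after compound addition differing from the mean of all screened samples at 99.7% confidence, in either direction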;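 also: slope of fluorescence ratio to pre-addition baseline per second over 15 to 24 s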); details: thallium flux BTC fluorescence, at 10 µM, actives lie on both sides
[7] = blockers of RIG-like receptor reporter activation – cell-based, Sendai virus stimulus, luciferase, 10K MLSCN set, TLR/RLR signaling modifier project, primary screen (AID 602276;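 active = inhibition at or above 50% at 10 µM; inactive = inhibition below 50%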;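 also: firefly luciferase from ISG56 promoter only with Renilla not read in this screen; 0% = Sendai virus plus DMSO and 100% = medium plus DMSO without virus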); details: HEK293 RL24 IRF3 luciferase reporter, at 10 µM, stronger effect = higher value
[8] = TLR3 IRF3 reporter activation blockers – cell-based, poly I:C stimulus, luciferase, 10K MLSCN set, primary screen (AID 602277); details: HEK293-TLR3 RL24 IRF3 luciferase reporter, at 10 µM, stronger effect = higher value

Sequence of Alpha-2C adrenergic receptor (Homo sapiens) (P18825 whole entry, looked up): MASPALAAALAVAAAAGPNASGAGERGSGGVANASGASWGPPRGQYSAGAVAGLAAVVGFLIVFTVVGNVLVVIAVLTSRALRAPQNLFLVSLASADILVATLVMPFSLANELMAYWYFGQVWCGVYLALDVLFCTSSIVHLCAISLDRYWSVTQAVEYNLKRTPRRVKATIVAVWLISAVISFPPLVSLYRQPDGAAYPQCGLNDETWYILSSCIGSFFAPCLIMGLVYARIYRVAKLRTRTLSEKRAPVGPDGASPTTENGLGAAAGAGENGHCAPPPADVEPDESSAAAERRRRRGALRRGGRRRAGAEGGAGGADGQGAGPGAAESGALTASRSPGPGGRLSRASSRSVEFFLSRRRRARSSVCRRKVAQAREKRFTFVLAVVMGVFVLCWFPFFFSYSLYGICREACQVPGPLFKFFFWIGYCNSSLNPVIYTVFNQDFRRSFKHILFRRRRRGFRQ
Sequence of Voltage-gated potassium channel subunit beta-2 (Rattus norvegicus) (P62483 whole entry, looked up): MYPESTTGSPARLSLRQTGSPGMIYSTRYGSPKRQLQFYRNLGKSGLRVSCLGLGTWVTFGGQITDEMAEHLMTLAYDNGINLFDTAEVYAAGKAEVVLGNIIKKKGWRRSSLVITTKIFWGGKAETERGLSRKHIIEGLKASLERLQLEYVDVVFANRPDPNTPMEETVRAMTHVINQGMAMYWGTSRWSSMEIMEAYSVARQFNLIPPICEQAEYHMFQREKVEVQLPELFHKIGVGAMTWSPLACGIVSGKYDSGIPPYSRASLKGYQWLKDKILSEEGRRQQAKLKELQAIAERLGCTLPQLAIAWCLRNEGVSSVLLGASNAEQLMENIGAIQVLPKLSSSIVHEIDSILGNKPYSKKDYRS

| Compound | cell count [1] | inhibition [1] | inhibition of aggregation [2] | nuclei count [2] | inhibition [3] | nuclei count [3] | fluorescence slope [4] | NADPH fluorescence slope [5] | slope [6] | inhibition [7] | inhibition [8] |
| --- | --- | --- | --- | --- | --- | --- | --- | --- | --- | --- | --- |
| CCCCc1c(O)nc(N2CCN(Cc3ccccc3)CC2)[nH]c1=O | 402 | -2.5% (inactive) | 9.1% (inactive) | 97.1% | -61% (inactive) | 101% | -0.343 (inactive) | -4.3e-05 (inactive) | 0.0053 (inactive) | 12.1% (inactive) | 13.6% (inactive) |
| CS(=O)(=O)N(CC(=O)NCc1ccncc1)Cc1ccc(Cl)cc1 | 614 | 8.7% (inactive) | -13.4% (inactive) | 107% | -83.3% (inactive) | 121% | -0.471 (inactive) | -1.2e-06 (inactive) | 0.00437 (inactive) | 17.3% (inactive) | 18% (inactive) |
| CCSc1nnc(-c2cccs2)o1 | 413 | -4.5% (inactive) | -4.3% (inactive) | 110% | 21.6% (inactive) | 111% | -0.369 (inactive) | -4.4e-05 (inactive) | 0.00573 (inactive) | -21.5% (inactive) | -57.7% (inactive) |
| NCCCCCc1nnc(SC/C=C/c2ccccc2)o1 | 396 | -9.8% (inactive) | 3% (inactive) | 69.1% | 20.9% (inactive) | 94% | -0.488 (inactive) | -4.2e-05 (inactive) | 0.00602 (inactive) | 14.3% (inactive) | 12.7% (inactive) |
| CCC(C)NC(=O)CC1Oc2ccc(C)cc2NC1=O (stereo not given) | 585 | -2% (inactive) | 9.7% (inactive) | 100% | -116% (inactive) | 126% | -0.56 (inactive) | -1.5e-05 (inactive) | 0.00629 (inactive) | 2.24% (inactive) | 22.9% (inactive) |
| CCn1c(NC(=O)c2cccc(Cn3cc(Cl)cn3)c2)nc2ccccc21 | 598 | 4% (inactive) | 13.3% (inactive) | 81.8% | -45.1% (inactive) | 110% | -0.506 (inactive) | -5.4e-05 (inactive) | 0.0059 (inactive) | -3.99% (inactive) | -9.89% (inactive) |
| O=C(OCc1cc2ccccc2[nH]c1=O)c1ccco1 | 234 | 5.6% (inactive) | 1.7% (inactive) | 87.3% | 40.8% (inactive) | 96.9% | -0.476 (inactive) | -6e-05 (inactive) | 0.0037 (inactive) | 4.98% (inactive) | 31.1% (inactive) |
| O=C1OC2(c3ccccc3)C3CCCC2C13 | 340 | -1.1% (inactive) | 7.7% (inactive) | 94.1% | 5.3% (inactive) | 107% | -0.548 (inactive) | -7.3e-05 (inactive) | 0.00538 (inactive) | 16% (inactive) | 15.6% (inactive) |
| COc1ccc(-c2nc(C#N)c(N3CCN(c4ccccc4)CC3)o2)cc1 | 841 | 1.4% (inactive) | -19.5% (inactive) | 96.2% | -64.6% (inactive) | 118% | -0.577 (inactive) | 1.4e-05 (inactive) | 0.00659 (inactive) | 5.66% (inactive) | 24.4% (inactive) |
| Cc1nc(CCNC(=O)c2ccccc2)cs1 | 347 | -6% (inactive) | 4.7% (inactive) | 102% | -51.1% (inactive) | 127% | -0.486 (inactive) | 9.5e-06 (inactive) | 0.00492 (inactive) | 9.26% (inactive) | -2.39% (inactive) |
| COc1ccccc1C(=O)N1CCN=C1SCc1cccnc1 | 266 | -0.3% (inactive) | -22.1% (inactive) | 103% | 0.7% (inactive) | 97.2% | -0.595 (inactive) | -3.9e-05 (inactive) | 0.00599 (inactive) | -7.45% (inactive) | 6.88% (inactive) |
| Cc1nnc(N2C(=O)C(O)=C(C(=O)c3ccco3)C2c2ccc(F)cc2)s1 (stereo not given) | 881 | 4.6% (inactive) | -4.4% (inactive) | 122% | 2.7% (inactive) | 123% | -0.601 (inactive) | -4.6e-05 (inactive) | 0.00826 (inactive) | 12.3% (inactive) | 19.7% (inactive) |
| COC(=O)c1nnn(-c2ccccc2)c1N | 314 | 10.6% (inactive) | 19% (inactive) | 92% | -13.3% (inactive) | 117% | -0.506 (inactive) | -2.7e-05 (inactive) | 0.00571 (inactive) | 6.82% (inactive) | 11.8% (inactive) |
| CC(C(N)=O)N1C(=O)C2C3C=CC(C3)C2C1=O (stereo not given) | 217 | 1.8% (inactive) | -14% (inactive) | 105% | -33.8% (inactive) | 121% | -0.443 (inactive) | -2.4e-05 (inactive) | 0.00534 (inactive) | 10.1% (inactive) | 11.3% (inactive) |
| O=C(NCC1CCCO1)c1ccc(C(=O)NCC2CCCO2)cc1 (stereo not given) | 331 | 1.9% (inactive) | -3.7% (inactive) | 101% | 52.3% (inactive) | 94.3% | -0.332 (inactive) | -3.2e-05 (inactive) | 0.00518 (inactive) | 1.79% (inactive) | 4.03% (inactive) |
